According to PubChem BioAssay:
The source made the active and inactive calls.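 The calls were made as follows, unless noted: active = compounds that lower viability of the colon cancer cells in the luminescence readout, with no numeric limit stated; inactive = the rest.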

Tests used:
[1] = stimulators of nuclear beta-catenin in C2C12, primary screen, imaging, WNT3A-conditioned medium, mouse C2C12, NPC library (AID 1117326; in the data active = nuclear beta-catenin stimulation mostly above about 4.2%, no sharp cut-off; inactive = mostly below about 10%; also: reference of the scale not given here); details: stronger effect = higher value
[2] = stimulators of insulin release from INS-1E, primary screen, cell-based, 5 mM glucose, NPC library (AID 1117329;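 active = compound raises insulin release from rat beta cells at 5 mM glucose, no numeric limit stated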; also: reference of the scale not given here); details: rat INS-1E insulin secretion, at 10 µM, stronger effect = higher value
[3] = growth inhibition of GSK3B-pretreated HCT116 cells – cell-based, CellTiter-Glo, 0.2 to 20 µM (AID 1117336;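 active = compounds lowering colon cancer cell viability after pretreatment blocking the GSK3B kinase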); details: HCT116 viability after GSK3B inhibitor, at 20 µM, stronger effect = higher value
[4] = inhibition of endothelial tube formation, primary screen, imaging, VEGF stimulated, CD31 staining, tube area, NPC library (AID 1117340;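 active = compound that reduces growth-factor-driven endothelial tube area in a mixed cell culture, no cutoff stated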); details: VEGF-stimulated ADSC/ECFC co-culture, at 10 µM, stronger effect = higher value
[5] = glucagon-like peptide 1 release enhancers, primary assay, NCI-H716 cell line, NPC library (AID 1117341;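 active = compound raises GLP1 secretion from the human gut endocrine cells, with no numeric limit stated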; also: reference of the scale not given here); details: NCI-H716 cells, at 10 µM, stronger effect = higher value
[6] = HCT116 colon cancer cell growth inhibition, primary screen, CellTiter-Glo luminescence, NPC library (AID 1117342;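 active = compounds that lower survival of HCT116 colon cancer cells in the luminescence readout, no numeric limit stated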); details: at 20 µM (top of the series)
[7] = CellTiter-Glo luminescent readout of SW480 viability loss, NPC library primary (AID 1117343); details: CellTiter-Glo luminescence; at 20 µM (top of the series)
[8] = decreased DLD-1 cellular survival, CellTiter-Glo luminescent readout, NPC compound collection, primary HTS (AID 1117346;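 active = compounds that lower survival of DLD-1 colon cancer cells in the luminescence readout, no cutoff given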); details: DLD-1 viability, CellTiter-Glo luminescence; at 20 µM (top of the series)

Row | SMILES | nuclear beta-catenin stimulation ([1]; at 10 µM) | nuclear beta-catenin stimulation ([1]; stimulation, at 2 µM) [%] | insulin secretion stimulation [2] | viability decrease [3] | tube area decrease [4] | GLP1 secretion stimulation [5] | inhibition of viability [6] | viability decrease (inhibition) [7] | viability decrease (inhibition) [8]
1 | Cc1ccccc1C(=O)N1CC/C(=N\OS(=O)(=O)O)c2ccc(Cl)cc21 | 0.7% (inactive) | -1.3 | 3.05% (inactive) | 19.7% (inactive) | -2.3% (inactive) | 3.1% (inactive) | 1.4% (inactive) | -15.6% (inactive) | -6.4% (inactive)
2 | CN(C)CCOC(c1ccccc1)c1ccc(Br)cc1 (stereo unspecified) | 4.6% (inactive) | 5.4 | 95% (active) | -92.2% (inactive) | -4.6% (inactive) | 12.6% (inactive) | 29.9% (inactive) | 55.5% (active) | 5.7% (inactive)
3 | COc1ccc(S(=O)(=O)N2c3ccc(Cl)cc3[C@@](O)(c3ccccc3Cl)[C@H]2C(=O)N2CCC[C@@H]2C(N)=O)cc1OC | 0.6% (inactive) | -0.8 | 2.35% (inactive) | 47.7% (inactive) | -23.5% (inactive) | -0.7% (inactive) | 34% (inactive) | 0.4% (inactive) | 4.6% (inactive)
4 | CC(C)CCC[C@@H](C)[C@H]1CC[C@H]2[C@@H]3CC=C4C[C@@H](O)CC[C@]4(C)[C@@H]3CC[C@]12C | -0.4% (inactive) | -1 | 1% (inactive) | 26.9% (inactive) | 37.5% (inactive) | -2.1% (inactive) | 43.2% (inactive) | 52.2% (active) | 41.9% (inactive)
5 | CCCCCCCCCCCCCCCC(=O)OCC(COC(=O)CCCCCCCCCCCCCCC)OC(=O)CCCCCCCCCCCCCCC | -0.4% (inactive) | -0.6 | 2.5% (inactive) | -7.6% (inactive) | -17.9% (inactive) | -5.4% (inactive) | -1.3% (inactive) | 2.7% (inactive) | -6.5% (inactive)
6 | C[C@@H](CN(C)C)CN1c2ccccc2Sc2ccccc21 | 3% (inactive) | -0.4 | 15.1% (active) | -61.3% (inactive) | 0.6% (inactive) | 10.3% (inactive) | 45.3% (inactive) | 103% (active) | 48.3% (inactive)
7 | COc1cccc2c1C(=O)c1c(O)c3c(c(O)c1C2=O)C[C@@](O)(C(=O)CO)C[C@@H]3O[C@H]1C[C@H](N)[C@H](O[C@@H]2CCCCO2)[C@H](C)O1 | 26.6% (active) | 79.4 | 0.2% (inactive) | 78.8% (active) | -67.7% (active) | -0.8% (inactive) | 66.5% (active) | 81% (active) | 76% (active)
8 | CCCCCCn1c(=O)c2c(ncn2C)n(C)c1=O | -0.5% (inactive) | -2 | 1.5% (inactive) | 1.6% (inactive) | 10.5% (inactive) | 1.6% (inactive) | 6.2% (inactive) | 15% (inactive) | -3.4% (inactive)
9 | COc1ccc(C=CC(=O)O)cc1 | -1.4% (inactive) | 0 | 1% (inactive) | -39% (inactive) | 4.7% (inactive) | -4.2% (inactive) | 2.2% (inactive) | -6.4% (inactive) | -5.9% (inactive)
10 | COC(=O)/C=C\C(=O)OC | 3.8% (inactive) | 9 | 2.95% (inactive) | 8.3% (inactive) | 10.6% (inactive) | -1.8% (inactive) | -5.7% (inactive) | 5.9% (inactive) | -5.6% (inactive)
11 | C/C(=N/NC(=O)c1ccncc1)C(=O)O | -0.8% (inactive) | -0.3 | -0.8% (inactive) | -23.6% (inactive) | -6.8% (inactive) | -2.8% (inactive) | -1.23% (inactive) | 17.4% (inactive) | 4.2% (inactive)
12 | NC[C@H]1O[C@H](O[C@@H]2[C@@H](O)[C@@H](O[C@H]3O[C@H](CO)[C@@H](O)[C@H](N)[C@@H]3O)[C@H](N)C[C@@H]2N)[C@H](O)[C@@H](O)[C@H]1O | -1.2% (inactive) | -0.6 | -0.8% (inactive) | -36.2% (inactive) | -10.7% (inactive) | -0.1% (inactive) | -13.3% (inactive) | -2.1% (inactive) | -23.8% (inactive)
13 | C[C@@]12CCC[C@H]1[C@@H]1CC[C@H]3C[C@@H](O)CC[C@]3(C)[C@H]1CC2 | 3% (inactive) | -0.1 | -1% (inactive) | 65.4% (active) | -28.4% (inactive) | 4% (inactive) | -11.6% (inactive) | 121% (active) | 103% (active)
14 | CCOC(=O)N1CCC(n2c(=O)[nH]c3cc(Cl)ccc32)CC1 | -2.8% (inactive) | -0.2 | -5.2% (inactive) | 15.6% (inactive) | 14.4% (inactive) | -8.8% (inactive) | 49.4% (inactive) | 19.8% (inactive) | 0.5% (inactive)
